Counter-ions that a name gives are not always drawn. Values without a mark were called inactive.
Each molecule was assayed on primary human airway basal cells (HBEC, luciferase-transduced) (assay: proliferation (luciferase bioluminescence) Z score relative to plate mean; higher = more proliferation / more cells, active = 1.96 or more). Settings: donor: 1; 0.5 µM; library: ENZO Libraries; 4 days.
Protocol: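 Primary human bronchial epithelial (airway basal) cells from two donors, lentivirally transduced with pHIV-Luc-ZsGreen, were seeded at 2000 cells/well in 384-well plates in FAD medium with ENZO or Prestwick library compounds and cultured for 4 days. Luciferin was then added and bioluminescence was read as a measure of cell number. Relative light units were converted to Z scores against the plate, and the mean of triplicate wells is reported.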

Row | Structure (SMILES) | proliferation
1 | O=C(O)c1ccc2nc(-c3ccccc3)c(-c3ccccc3)nc2c1 | -0.199
2 | Cc1ccc(S(=O)(=O)N[C@@H](Cc2ccccc2)C(=O)CCl)cc1 | -0.621
3 | N=C(N)Nc1ccc(C(=O)Oc2ccc3cc(C(=N)N)ccc3c2)cc1 [Nafamostat mesylate] | 0.0117
4 | C=C1C(=O)O[C@@H](CCC)[C@@H]1C(=O)O [Butyrolactone 3] | -0.342
5 | CC(C)CC(=O)N[C@H](C(=O)N[C@H](C(=O)N[C@@H](CC(C)C)[C@@H](O)CC(=O)N[C@@H](C)C(=O)N[C@@H](CC(C)C)[C@@H](O)CC(=O)O)C(C)C)C(C)C [Pepstatin A] | 0.161
6 | COc1cccc(-c2cc(=O)c3ccccc3o2)c1N | 2.9 (active)
7 | CC1(C)C[C@@H]1C(=O)N/C(=C\CCCCSC[C@H](N)C(=O)O)C(=O)O [Cilastatin] | -0.499
8 | O=c1oc(Cl)c(Cl)c2ccccc12 [34-Dichloroisocoumarin] | 0.257
9 | COc1cc2nc(N3CCCN(C)CC3)nc(NC3CCN(Cc4ccccc4)CC3)c2cc1OC | -0.123
10 | CCOC(=O)C1=CN(Cc2ccccc2)C=C(C(=O)OCC)C1c1ccccc1 | 0.415
11 | N#C/C(=C\c1ccc(O)c(O)c1)C(N)=O | -0.0866
12 | O=C[C@@H]1CCCN1C(=O)[C@@H]1CCCN1C(=O)OCc1ccccc1 [Z-Prolyl-prolinal] | -0.531
13 | O=c1c(-c2ccc(O)cc2)coc2cc(O)cc(O)c12 [Genistein] | 0.674
14 | CCCCCCCCCC(=O)N[C@@H](CCCN=C(N)N)C(=O)N[C@H](C(=O)N[C@@H](CCCCN)C(=O)N[C@@H](CCCN=C(N)N)C(=O)CCl)C(C)C | 0.21
15 | O=C(CCCN1C(=O)c2cccc3cccc(c23)C1=O)NO [Nullscript] | 0.202
16 | O=c1c(-c2ccc(O)cc2)coc2cc(O)ccc12 [Daidzein] | 0.207
17 | O=C(O[C@@H]1Cc2c(O)cc(O)cc2O[C@@H]1c1cc(O)c(O)c(O)c1)c1cc(O)c(O)c(O)c1 [Epigallocatechin gallate] | 0.183
18 | N#C/C(=C\c1ccc(O)c(O)c1)C(=O)NCc1ccccc1 | 0.366
19 | CCCCC[C@H](CC(=O)NO)C(=O)N[C@H](C(=O)N1CCC[C@H]1CO)C(C)C [Actinonin] | -0.508
20 | O=C1c2ccccc2C(=O)c2c(NCCc3ccc(O)cc3)ccc(NCCc3ccc(O)cc3)c21 | 0.275

Same assay, conditions: donor: 1; 5 µM; library: ENZO Libraries; 4 days

Row | Structure (SMILES) | proliferation
21 | O=C(O)c1ccc2nc(-c3ccccc3)c(-c3ccccc3)nc2c1 | -0.68
22 | Cc1ccc(S(=O)(=O)N[C@@H](Cc2ccccc2)C(=O)CCl)cc1 | -0.67
23 | N=C(N)Nc1ccc(C(=O)Oc2ccc3cc(C(=N)N)ccc3c2)cc1 [Nafamostat mesylate] | -0.0211
24 | C=C1C(=O)O[C@@H](CCC)[C@@H]1C(=O)O [Butyrolactone 3] | 0.149
25 | CC(C)CC(=O)N[C@H](C(=O)N[C@H](C(=O)N[C@@H](CC(C)C)[C@@H](O)CC(=O)N[C@@H](C)C(=O)N[C@@H](CC(C)C)[C@@H](O)CC(=O)O)C(C)C)C(C)C [Pepstatin A] | 0.196
26 | COc1cccc(-c2cc(=O)c3ccccc3o2)c1N | 2.39 (active)
27 | CC1(C)C[C@@H]1C(=O)N/C(=C\CCCCSC[C@H](N)C(=O)O)C(=O)O [Cilastatin] | -0.038
28 | O=c1oc(Cl)c(Cl)c2ccccc12 [34-Dichloroisocoumarin] | 0.055
29 | COc1cc2nc(N3CCCN(C)CC3)nc(NC3CCN(Cc4ccccc4)CC3)c2cc1OC | -0.996
30 | CCOC(=O)C1=CN(Cc2ccccc2)C=C(C(=O)OCC)C1c1ccccc1 | 0.65
31 | N#C/C(=C\c1ccc(O)c(O)c1)C(N)=O | -0.0854
32 | O=C[C@@H]1CCCN1C(=O)[C@@H]1CCCN1C(=O)OCc1ccccc1 [Z-Prolyl-prolinal] | -0.515
33 | O=c1c(-c2ccc(O)cc2)coc2cc(O)cc(O)c12 [Genistein] | 2.14 (active)
34 | CCCCCCCCCC(=O)N[C@@H](CCCN=C(N)N)C(=O)N[C@H](C(=O)N[C@@H](CCCCN)C(=O)N[C@@H](CCCN=C(N)N)C(=O)CCl)C(C)C | 0.0695
35 | O=C(CCCN1C(=O)c2cccc3cccc(c23)C1=O)NO [Nullscript] | -0.00941
36 | O=c1c(-c2ccc(O)cc2)coc2cc(O)ccc12 [Daidzein] | 1.72
37 | O=C(O[C@@H]1Cc2c(O)cc(O)cc2O[C@@H]1c1cc(O)c(O)c(O)c1)c1cc(O)c(O)c(O)c1 [Epigallocatechin gallate] | -0.177
38 | N#C/C(=C\c1ccc(O)c(O)c1)C(=O)NCc1ccccc1 | -0.179
39 | CCCCC[C@H](CC(=O)NO)C(=O)N[C@H](C(=O)N1CCC[C@H]1CO)C(C)C [Actinonin] | -0.446
40 | O=C1c2ccccc2C(=O)c2c(NCCc3ccc(O)cc3)ccc(NCCc3ccc(O)cc3)c21 | -0.000622

Source: the supplement of paper PMC12045047
